Shown are actives, neighbours in structure and some others; about 12% of the full set was active somewhere.
Sfp inh: inhibitors of Bacillus subtilis Sfp phosphopantetheinyl transferase; Biochemical Sfp PPTase activity, qHTS; Potency, µM, for inactives: largest response in the series, negative = inhibition, actives largely listed as inhibitors; AID 1490; Q9F4F7; 310,000 compounds, 3.5% hits;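 also: the enzyme is Sfp with the accession as filed and its product quenches rhodamine fluorescence; 0% = enzyme reaction without inhibitor and -100% = no enzyme wells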
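Sfp 15 nM + cpd, 15 min RT; start w/ rhodamine-CoA 5 uM, BHQ-2-YbbR 12.5 uM (final); 50 mM Hepes pH 7.6, 10 mM MgCl2, 0.01% NP-40, 0.01% BSA; read 525/598 nm at 0 and 30 min.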
ALDH1A1 inh: inhibitors of human aldehyde dehydrogenase 1A1; 220,000 compounds, 7.3% hits; Potency, µM (doses to about 75.3 µM), for inactives: at the highest dose activity, negative = inhibition, actives largely listed as inhibitors; P00352; Purified ALDH1A1, NADH fluorescence, propionaldehyde substrate; active = well fitted inhibition curve with a large enough effect, not every such curve was filed as active; inconclusive = small, poorly fitted or top-dose-only effect, or another doubt; inactive = no such curve, though single readings can be large or run the other way;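 also: plate controls were no enzyme wells and a reference inhibitor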
RORgamma inh: blocks mouse ROR gamma transcriptional activity; Drosophila S2 Gal4-RORgamma UAS-luciferase reporter, 20 h; Potency, µM (doses to about 53.6 µM), for the others: at the top dose activity change, negative = inhibition, most hits filed as inhibitors; 310,000 compounds, 5.4% hits; AID 2551; also: nearly all actives have a fitted effect of over 60% in size
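A Gal4/UAS one-hybrid system in insect cells: metallothionein-promoter Gal4–ROR gamma fusion plus Photinus luciferase reporter. Copper sulfate 700 uM final, 20 hr ambient incubation, luminescent detection after 10 min with reagent.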
PLK1 PBD inh: PLK1 (human) polo-box domain binding inhibition; P53350; Plk1 PBD binding of FITC phosphopeptide, fluorescence polarization; Potency, µM, for the others: max response, negative = inhibition, actives largely listed as inhibitors; 360,000 compounds, 2.8% hits; AID 720504; also: series mostly up to about 57 µM; nearly all actives have a fitted effect of over 65% in size
Target sequence (P53350 whole entry, looked up, the tested form may be a part): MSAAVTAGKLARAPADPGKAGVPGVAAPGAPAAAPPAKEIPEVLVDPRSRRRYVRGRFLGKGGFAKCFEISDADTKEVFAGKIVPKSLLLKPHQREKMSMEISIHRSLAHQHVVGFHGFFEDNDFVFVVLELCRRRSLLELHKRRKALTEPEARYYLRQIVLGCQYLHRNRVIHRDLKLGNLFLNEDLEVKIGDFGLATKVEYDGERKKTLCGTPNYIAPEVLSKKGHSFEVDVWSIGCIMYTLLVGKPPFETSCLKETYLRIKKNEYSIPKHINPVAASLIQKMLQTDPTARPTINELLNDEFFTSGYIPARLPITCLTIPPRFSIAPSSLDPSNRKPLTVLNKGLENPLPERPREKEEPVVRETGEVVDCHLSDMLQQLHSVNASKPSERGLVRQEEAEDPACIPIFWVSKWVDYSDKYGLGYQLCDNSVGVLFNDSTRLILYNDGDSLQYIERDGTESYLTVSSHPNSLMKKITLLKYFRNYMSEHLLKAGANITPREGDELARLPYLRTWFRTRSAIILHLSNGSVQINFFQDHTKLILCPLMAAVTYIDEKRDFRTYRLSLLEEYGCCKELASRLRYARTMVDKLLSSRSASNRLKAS
VP16 counter: counter-screen for ROR gamma inhibitors: Gal4-VP16 reporter | Drosophila S2 Gal4-VP16 UAS-luciferase, luminescence, 20 h | Potency, µM (series often up to 53.6 µM), for inactives: top-dose activity, negative = inhibition, hits mostly inhibitors | 310,000 compounds, 3.5% hits;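 also: Gal4-VP16 expression switched on by copper sulfate through the metallothionein promoter; nearly all actives have a fitted effect of over 50% in size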
Numbers without * were called inactive; ? = inconclusive; / = not tested or not shown; [ ] = another dose, or the depositor's remark. Unless noted, calls follow the shape of the dose curve; as a rule, active = well fitted curve in the direction sought with a large enough effect; inconclusive = small, poorly fitted or top-dose-only effect, or another doubt; inactive = no such curve, though single readings can be large; an effect the other way counts as inactive or inconclusive. Unless noted, % is scaled to controls: 0 for no effect and ±100 for the full control effect; potency is read from the fitted curve at half-maximal effect.

SMILES	Sfp inh	ALDH1A1 inh	RORgamma inh	PLK1 PBD inh	VP16 counter
COCCN1C[C@@H](CO)O[C@@H](n2cnc3c(NCC(C)C)ncnc32)C1	/	/	/	-10.0%	/
CC(C)(C)NC(=O)NC(=O)COC(=O)CNS(=O)(=O)/C=C/c1ccccc1	14.5%	2.7%	-7.7%	1.5%	2.6%
COc1ccccc1C(=O)Nc1ccc(NC(=O)c2ccco2)cn1	22.9%	/	26.6%	-2.1%	-2.0%
O=C(CN1C(=O)C(=O)c2ccccc21)NC1CCCCC1	3.8%	0.891µM*	-17.9%	-9.9%	-10.2%
Cc1c(C(=O)OCC(=O)Nc2c(C)n(C)n(-c3ccccc3)c2=O)cccc1[N+](=O)[O-]	1.4%	-5.9%	12.6%	21.2µM*	-3.4%
Cc1ccc(N2C(=O)C3C(C2=O)N2C(c4cccs4)C4C(=O)N(c5ccc(C)cc5)C(=O)C4N2C3c2cccs2)cc1 (centres undefined)	8.9%	3.5%	39.3%	1.3%	2.5%
CC(C)N1C(=O)c2ccccc2NC(=O)C1C(=O)NCc1cccc(C(F)(F)F)c1 (centres undefined)	/	/	/	0.1%	/
CC(OC(=O)/C=C/c1ccc(Br)cc1)C(=O)N1CCOCC1 (centres undefined)	/	/	/	-9.0%	/
CN(NS(=O)(=O)c1ccc([N+](=O)[O-])cc1)c1ccccc1	/	/	/	2.99µM*	/
COc1ccc2nc(N/C(N)=N/C(=S)Nc3c(C)cccc3C)nc(C)c2c1	-2.7%	?	15.7%	-26.3%	-5.8%
O=C(OCn1ncc(Cl)c(Cl)c1=O)c1ccc(C(F)(F)F)cc1	0.0%	3.55µM*	?	-20.6%	7.08µM*
CC(C)[C@H](CO)NC(=O)[C@H]1O[C@@H](n2ccc(=O)[nH]c2=O)[C@H](O)[C@@H]1O	/	/	/	-2.8%	/
S=C(c1ccc(-c2cc(Cl)ccc2Cl)o1)N1CCCCC1	15.8µM*	2.8%	-8.7%[10 µM]	-0.7%	5.0%
CCCCCCCC/C=C/CCCCCCCC(=O)NCCOP(=O)(O)O	4.4%	/	-10.8%	/	-8.4%
CN(C)CCCN(Cc1ccccc1)C(=S)NCc1ccccc1	20.5%	?	8.2%	-20.2%	3.4%
C/C(=N\NC(=S)NCc1ccccc1)c1ccc(Cl)s1	8.4%	?	1.41µM*	-7.6%	8.91µM*
Cc1cccc(C)c1OCc1n[nH]c(=S)n1-c1ccccc1	-21.3%	-8.4%	1.26µM*	-0.4%	?
COCCn1c(SCC(=O)Nc2cccc(S(N)(=O)=O)c2)nc2cc(Cl)ccc2c1=O	-0.4%	6.6%	34.9%	7.52µM*	3.9%
CC(=O)c1ccc2c(c1)C1C=CCC1C(C(=O)O)N2 (centres undefined)	-20.3%	?	5.1%	7.52µM*	-4.3%
O=C(NCc1ccccc1)C(C1CC1)n1c(-c2cccs2)nc2ccccc21 (centres undefined)	/	/	/	1.9%	/
O=C(NC1CCSC1=O)c1ccc(Oc2cccc(C(F)(F)F)c2)nc1 (centres undefined)	16.1%	0.3%	17.2%	21.2µM*	2.3%
CCN(CC)C(=O)C1=C(C)N(CCC2=CCCCC2)C(=O)C(CC(=O)NC(c2ccccc2)c2ccccc2)C1 (centres undefined)	/	/	/	1.2%	/
CN1CCN(CCOCCOc2ccc(Br)cc2Cl)CC1	56.2µM*	/	-5.0%	3.6%	6.7%
Cn1c(Cc2cccs2)n[nH]c1=S	10.2%	-1.0%	?	26.7µM*	-4.2%
COc1ccc(N2C(=O)CC(N(CCc3ccc(OC)c(OC)c3)C(=S)Nc3ccccc3)C2=O)cc1 (centres undefined)	-14.3%	26.7%	?	-0.7%	0.794µM*
SMILES	Sfp inh	ALDH1A1 inh	RORgamma inh	PLK1 PBD inh	VP16 counter
O=CNC(n1cnc2c(N3CCOCC3)ncnc21)C(Cl)(Cl)Cl (centres undefined)	3.5%	/	1.1%	-0.1%	0.1%
COc1cc2c(cc1OC)C(CNC(=O)C=Cc1ccccc1)C2 (centres undefined)	/	/	/	-12.7%	/
Cc1cccc(Nc2nnc(SC/C(O)=C(\C#N)c3nc4ccccc4[nH]3)s2)c1	-29.3%	?	7.08µM*	-7.4%	11.2µM*
CC(C)(C)c1ccc(S(=O)(=O)CCc2ccccn2)cc1	-2.1%	7.08µM*	-28.1%	-2.4%	-5.0%
O=C(c1ccc2c(c1)OCO2)[C@@H]1[C@@H]2C(=O)N(C3CCCCC3)C(=O)[C@@H]2C2c3ccccc3C=CN21 (some centres undefined)	-0.1%	3.55µM*	-16.9%	-9.8%	-17.9%
Nc1ncnc(Oc2cccc3cccnc23)c1[N+](=O)[O-]	-15.7%	2.7%	4.47µM*	-24.5%	8.91µM*
O=c1nc2ccccc2c2n1CC(CN1CCN(c3ccccc3)CC1)N2 (centres undefined)	23.6%	2.7%	/	/	/
O=S1(=O)C2CC3C=CC2(O3)C(O)C(Cc2ccccc2)N1Cc1cccc(F)c1 (centres undefined)	8.0%	/	12.4%	/	-6.2%
COc1ccc(NC(=S)N(CCCN2CCCC2)Cc2cccs2)cc1	-7.4%	7.1%	3.4%	0.2%	-4.9%
Cc1ccc(NC(=S)NCc2ccccc2)cc1[N+](=O)[O-]	3.2%	-13.3%	?	-4.2%	?
Cc1ccc(C#N)cc1	/	31.6µM*	20.3%	/	-1.3%
NS(=O)(=O)c1ccc(CCNCc2cc(Cl)ccc2OCc2ccccc2)cc1	-26.6%	/	?	-11.3%	?
CC(=O)Nc1nc2n(n1)C(c1ccc(F)cc1)C=C(c1ccccc1)N2 (centres undefined)	35.5µM*	?	-12.1%	-24.1%	-14.8%
CCOC(=O)c1c(C)oc2c1c(C=NCc1ccccn1)c(O)c1ccccc12	17.8µM*	?	6.31µM*	-13.1%	?
COc1cccc(C(=O)N2CCN(C3CCN(Cc4ccccc4)CC3)CC2)c1OC	79.4µM*	/	-18.6%	-4.0%	-5.3%
Cc1ccc(NC(=O)COC(=O)C(NS(=O)(=O)c2ccc(Cl)cc2)C(C)O)cc1C (centres undefined)	1.1%	1.26µM*	38.2%	-2.0%	2.6%
O=C(Nc1ccccc1)C1C2/C=C\CCCCC21 (centres undefined)	19.8%	0.2%	41.9%	26.7µM*	23.0%
Cc1ccc(NC(=O)COC(=O)/C=C/c2ccc(Br)o2)cc1S(=O)(=O)N(C)C	?	20µM*	?	4.3%	2.7%
COc1ccccc1Cn1c(=S)[nH]c2cc(C(=O)N3CCCC(C)C3)ccc2c1=O (centres undefined)	/	/	/	-1.8%	/
COC(=O)c1ccc(C(NC(=O)OCc2ccccc2)/C(F)=C/[C@@H](C)C(=O)NCc2cccnc2)cc1 (some centres undefined)	12.8%	-9.2%	18.0%	/	-2.2%
COc1ccc(OC)c(C2CC(=O)N3CN(c4ccccc4)CSC3=C2C#N)c1 (centres undefined)	4.47µM*	7.94µM*	11.2µM*	26.7µM*	12.6%
S=c1nc(-c2nc(=S)[nH]c3c2CCCCCCCCCC3)c2c([nH]1)CCCCCCCCCC2	/	-0.3%[13.5 µM]	/	/	/
CN(C)c1nc(-c2ccccn2)nnc1-c1ccccc1	79.4µM*	-2.7%	-27.5%	0.8%	1.2%
O=C(O)C1CCC(CNS(=O)(=O)c2ccccc2)CC1 (centres undefined)	14.2%	/	1.6%	-5.4%	1.8%

High-throughput results (PubChem BioAssay)
